The subject of assay [1] is HT29 RNF43 G659fs (RNF43 659mut, CRISPR-edited). The experiment in a line: cell viability activity relative to DMSO (negative = inhibition); higher = more viable cells (less growth inhibition). The settings on record: 5 µM; 96 h. The protocol: (§1)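 Broad Repurposing Library primary screen at a single dose of 5 uM. HT29 sg-Ctrl and HT29 RNF43 G659fs CRISPR-edited isogenic cells were seeded at 2500 cells/well in 384-well plates in duplicate and treated for 96 h. Viability was read by CellTiter-Glo and reported as % activity relative to DMSO, with MG132 as the positive control (negative = growth inhibition).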

Assay [2] concerns HT29 sg-Ctrl (RNF43 wildtype). The description is as above. The settings on record: 5 µM; 96 h. The protocol:
as §1

SMILES strings stand for the structures. Values joined by “and” are separate entries in the source; they are usually repeats but may differ in a detail not shown here. Equal values may be shown once.

Take `NC(=O)Nc1cc(-c2cccc(F)c2)sc1C(=O)N[C@H]1CCCNC1`: the cell viability activity in assay [1] is -79.6%; in assay [2], -32.6%.

As for `Cn1ccc2cc(NC(=O)Nc3cccnc3)ccc21`, the figures for the cell viability activity in assay [1] and in assay [2] were -29.2% and -52%, respectively.

For `Nc1nc(Nc2ccc3c(c2)CCC(N2CCCC2)CC3)nn1-c1cc2c(nn1)-c1ccccc1CCC2` (centres undefined), the results for the cell viability activity in assay [1] and in assay [2] were -28.9% and -31.9%, respectively.

Consider `C[C@H](Oc1ccc(S(C)(=O)=O)cc1C(=O)N1CCN(c2ncc(C(F)(F)F)cc2F)CC1)C(F)(F)F`, for which the results for the cell viability activity in assay [1] and in assay [2] were -65.2% and -57.9%, respectively.

As for `C[C@H]1O[C@H](O[C@H]2[C@H](O)[C@@H](O)[C@@H](O[C@H]3[C@H](O)[C@@H](O)C(O)O[C@@H]3CO)O[C@@H]2CO)[C@H](O)[C@@H](O)[C@@H]1N[C@H]1C=C(CO)[C@@H](O)[C@H](O)[C@H]1O` (some centres undefined), the results for the cell viability activity in assay [1] and in assay [2] were -83.5% and -86.3%, respectively.

In the case of `Nc1ncn([C@@H]2O[C@H](CO)[C@@H](O)[C@H]2O)c(=O)n1`, the cell viability activity was -24.4% in assay [1] and -7.11% in assay [2].

As for `CCOC(=O)CCNc1cc(N2CCc3ccccc3CC2)nc(-c2ccccn2)n1`, the cell viability activity is -82.7% in assay [1] and -27.5% in assay [2].

Take `CCCCc1nc2cc(/C=C/C(=O)NO)ccc2n1CCN(CC)CC`: the results for the cell viability activity in assay [1] and in assay [2] were -99.3% and -98.6%, respectively.

In the case of `C/C=C1\NC(=O)[C@H]2CSSCC/C=C/[C@H](CC(=O)N[C@H](C(C)C)C(=O)N2)OC(=O)[C@H](C(C)C)NC1=O`, the results for the cell viability activity in assay [1] and in assay [2] were -94.9% and -77.3%, respectively.

Consider `Clc1ccccc1CNCC1CCC(CNCc2ccccc2Cl)CC1` (centres undefined), for which the cell viability activity in assay [1] was -26.3%; in assay [2], -19.9%.

`C=C1/C(=C\C=C2/CCC[C@]3(C)[C@@H]([C@H](C)CCCC(C)C)CC[C@@H]23)C[C@@H](O)C[C@@H]1O`: the cell viability activity in assay [1] is -54.3%; in assay [2], -70%.

`CCN1CCC[C@H]1CNC(=O)c1c(OC)ccc(Br)c1OC`: the cell viability activity in assay [1] is -49.5%; in assay [2] it was -38.6%.

On to `CC(C)OC(=O)OCOP(=O)(CO[C@H](C)Cn1cnc2c(N)ncnc21)OCOC(=O)OC(C)C`, for which the cell viability activity in assay [1] was -26.8%; in assay [2], -48.3%.

In the case of `C[C@H]1[C@@H](O)O[C@@H]2O[C@@]3(C)CC[C@H]4[C@H](C)CC[C@@H]1[C@@]24OO3`, the cell viability activity in assay [1] was -30.9%; in assay [2], -30%.

For `Cc1c(C(=O)Nc2ccc(N3CCC(N4CCOCC4)CC3)c(C#N)c2)cnn1-c1ccc(Cl)cc1`, the cell viability activity was -36.4% in assay [1] and -33.4% in assay [2].

Consider `CNc1nc(-c2ccc3c(N)n[nH]c3c2)cc(N2C[C@@H](C(=O)NC3CCCCC3)CC[C@H]2C)n1`, for which the cell viability activity in assay [1] was -31.4%; in assay [2], -23%.

As to `CCn1cc(-c2ccnc3[nH]c(-c4cccc(CN(C)C)c4)cc23)c(-c2ccc(NC(=O)N(C)C)cc2)n1`, the cell viability activity was -84.6% in assay [1] and -63.8% in assay [2].

Consider `COc1cc(NC(=O)Nc2cccc(CNC(=O)O[C@H]3CCOC3)c2)ccc1-c1cnco1`, for which the figures for the cell viability activity in assay [1] and in assay [2] were -41.5% and -23.6%, respectively.

Consider `CC(C)C[C@H](NC(=O)[C@@H](NC(=O)c1cccc(-c2ccccc2)n1)[C@@H](C)O)B(O)O`, for which the figures for the cell viability activity in assay [1] and in assay [2] were -95.1% and -95.4%, respectively.

As for `CCOc1cc2ncc(C#N)c(Nc3ccc(OCc4cccc(F)c4)c(Cl)c3)c2cc1NC(=O)/C=C/CN(C)C`, the cell viability activity in assay [1] was -30.8%; in assay [2], -28.1%.

For `O=C(Nc1ccccc1-c1cn2c(CN3CCNCC3)csc2n1)c1cnc2ccccc2n1`, the cell viability activity in assay [1] is -74.8%; in assay [2], -81.8%.

Take `CC(=O)[C@]1(O)Cc2c(O)c3c(c(O)c2[C@@H](O[C@H]2C[C@H](N)[C@H](O)[C@H](C)O2)C1)C(=O)c1ccccc1C3=O`: the cell viability activity in assay [1] was -97.8% and -97.3%; in assay [2] it was -93% and -97.3%.

As for `C=CCn1c(=O)c2cnc(Nc3ccc(N4CCN(C)CC4)cc3)nc2n1-c1cccc(C(C)(C)O)n1`, the cell viability activity was -74.4% in assay [1] and -81% in assay [2].

Consider `Cn1cc(-c2[nH]c3cc(NC(=O)[C@H](N)C4CCCCC4)cc4c3c2C=NNC4=O)cn1`, for which the cell viability activity is -54.9% in assay [1] and -79.1% in assay [2].

With `CCN1CCN(Cc2ccc(Nc3ncc(F)c(-c4cc(F)c5nc(C)n(C(C)C)c5c4)n3)nc2)CC1`, the cell viability activity in assay [1] was -49.8%; in assay [2], -44.9%.

In the case of `CC(C)N(C[C@H]1O[C@@H](n2cnc3c(N)ncnc32)[C@H](O)[C@@H]1O)[C@H]1C[C@@H](CCc2nc3cc(C(C)(C)C)ccc3[nH]2)C1`, the cell viability activity in assay [1] is -24.1%; in assay [2] it was -26.5%.

With `Nc1nc(Cl)nc2c1ncn2[C@@H]1O[C@H](CO)[C@@H](O)[C@@H]1F`, the cell viability activity is -30.3% in assay [1] and -63.4% in assay [2].

As to `COc1ccc2[nH]c(C(=O)c3ccccc3)cc2c1`, the cell viability activity in assay [1] is -61.7%; in assay [2], -55.7%.

On to `CCN(CC)CCCCNc1ncc2cc(-c3c(Cl)cccc3Cl)c(NC(=O)NC(C)(C)C)nc2n1`, for which the results for the cell viability activity in assay [1] and in assay [2] were -49.6% and -33%, respectively.

For the compound `N#Cc1ccc(COC[C@H]2O[C@@H](n3c(NCc4ccc(Cl)c(Cl)c4)nc4c(N)ncnc43)[C@H](O)[C@@H]2O)cc1`, the cell viability activity in assay [1] is -24.9%; in assay [2] it was -31.3%.

For `O=c1[nH]c(=O)n([C@H]2C[C@H](O)[C@@H](CO)O2)cc1F`, the cell viability activity in assay [1] was -58.1% and -58.2%; in assay [2], -54.2% and -63.2%.

Turning to `CN(C)C(=O)[C@H](O)[C@H](Cc1ccccc1)NC(=O)c1cc2cc(Cl)ccc2[nH]1`, the values for the cell viability activity in assay [1] and in assay [2] were -26.8% and 7.41%, respectively.

As for `Cc1cc(Nc2ccc(NC(=O)c3ccc(Nc4ccnc5ccccc45)cc3)cc2)nc(N)n1`, the figures for the cell viability activity in assay [1] and in assay [2] were -91% and -93.7%, respectively.

Take `O=C(O)[C@]1(Cc2cccc(Nc3nccs3)n2)CC[C@@H](Oc2cccc(Cl)c2F)CC1`: the values for the cell viability activity in assay [1] and in assay [2] were -24.5% and -24.6%, respectively.

Consider `Nc1ccc(F)cc1NC(=O)c1ccc(CNC(=O)/C=C/c2cccnc2)cc1`, for which the figures for the cell viability activity in assay [1] and in assay [2] were -39.6% and -64.8%, respectively.

Turning to `O=C(Cc1ccc(-c2ccc(OCCN3CCOCC3)cc2)cn1)NCc1ccccc1`, the cell viability activity is -59.4% in assay [1] and -52% in assay [2].

With `CCS(=O)(=O)Nc1ccc2[nH]c(O)c(C(=Nc3ccc(CN4CCCCC4)cc3)c3ccccc3)c2c1`, the cell viability activity is -77.1% in assay [1] and -75.4% in assay [2].
